# Shown are actives, neighbours in structure and some others; about 3.4% of the full set was active somewhere.
# p47phox inh: p47phox (human) inhibition | P14598 | p47phox/p22phox peptide binding, fluorescence polarization, 2 h | inhibition, % at 24.7 µM | 220,000 compounds, 0.53% hits;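 also: 0% = p47phox with labelled peptide and 100% = labelled peptide alone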
# 14-3-3 Bad inh: disrupts binding of bovine 14-3-3 zeta to phospho-Bad peptide; inhibition, % at 21.7 µM; 220,000 compounds, 0.71% hits; P63103; TR-FRET 14-3-3zeta/Dy647-pBad peptide displacement, 1 h;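 active = inhibition above about 70%, limit read from the data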;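 also: 0% = full 14-3-3 plus peptide FRET controls and 100% = background without 14-3-3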
# Bim-Mcl-1: human Bim-Mcl-1 interaction inhibition; Bead-based flow cytometry, Bim peptide-Mcl-1 binding; inhibition, % at 10 µM; Q07820; AID 1009; 190,000 compounds, 0.1% hits; in the data active = inhibition above about 40%;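 also: 0% = no compound tracer wells and 100% = peptide blocker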
# Mcl1-Bid inh: disrupts binding of human Mcl-1 to Bid peptide; Q07820; TR-FRET Mcl-1/Bid-Dy647 peptide binding, 1536-well; inhibition, % at 21.7 µM; 220,000 compounds, 0.97% hits;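 active = compounds that cut the binding signal by more than half at the single screening dose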;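 also: His-tagged Mcl-1 with europium anti-His antibody binding Bid BH3 peptide; 0% = Mcl-1 plus peptide wells and 100% = peptide-only wells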
# eIF4E-4G inh: inhibitors of eIF4E and eIF4G interaction in translation initiation; P63073+Q04637; TR-FRET eIF4E-eIF4GI(517-606) binding, 2 h; inhibition, % at 21.7 µM; 220,000 compounds, 0.37% hits; AID 782;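 also: 0% = full FRET control wells and 100% = background wells lacking eIF4GI fragment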
# Mcl1-Noxa inh: disrupts binding of human Mcl-1 to Noxa peptide; Q07820; TR-FRET Mcl-1/Noxa peptide binding, 2 h; inhibition, % at 21.7 µM; 220,000 compounds, 1.5% hits;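 active = compounds that cut the protein-peptide binding signal by more than 50% relative to plate controls in a single-dose test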;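 also: His-tagged Mcl-1 with rhodamine Noxa BH3 peptide and terbium anti-His antibody; 0% = Mcl-1 plus Noxa peptide wells and 100% = peptide-only wells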
# * = called active by the depositor; . = no result shown; [ ] = remark or other dose.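 The calls were made as follows, unless noted: active = inhibition above about 30% (limit read from the data); inactive = the rest.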
SMILES,p47phox inh,14-3-3 Bad inh,Bim-Mcl-1,Mcl1-Bid inh,eIF4E-4G inh,Mcl1-Noxa inh
Cc1ccc2nc(/C(C#N)=C\c3ccc(Oc4ccc(C(F)(F)F)cc4[N+](=O)[O-])cc3)[nH]c2c1,-55,-6,-3,-28,8,51*
NC(=O)c1sc(=S)n2c1[nH]c(=O)c1sccc12,-20,-15,-1,-33,-1,25
COc1cccc(C(=O)/C(C#N)=N/Nc2cccc(-c3ccnc(C)n3)c2)c1,-14,3,.,-29,-2,13
CCOc1cccc(OCCCCn2ccnc2)c1,-16,34,-2,58*,36*,36
CCOC(=O)CSc1n[nH]c(-c2cccnc2)n1,3,-2,0,-6,-11,53*
CCOCCCNC(=O)CN1C(=O)/C(=C\c2ccc(C)cc2)Sc2ccccc21,-4,-13,0,-18,7,6
COc1ccc(OC)c(Nc2ncnc3sc(-c4ccccc4)cc23)c1,-15,80*[fluorescence artefact?],-4,-4,38*,7
N#CC1(c2ccccc2)CCC(=O)N1Cc1ccccc1 (stereo not given),-14,2,.,-40,5,-1
CC(C)C(C(=O)O)N1C(=O)/C(=C/C=C/c2ccco2)SC1=S (stereo not given),-81,71*[fluorescence artefact?],0,98*,46*,102*
CCOC(=O)c1sc(NC(=O)C2CCC2)cc1C,-5,5,0,1,1,-4
O=C(CNc1ccc2c(c1)OCO2)N/N=C\c1ccccc1Cl,-13,-3,-6,-9,4,20
Cc1cc(C)c2c(NC(=S)Nc3ccccc3)n[nH]c2n1,-32,-14,1,-37,0,60*
CCCCC1(C)OC(=O)C(=Cc2ccc(-c3ccc(Cl)c(C(=O)O)c3)o2)C(=O)O1 (stereo not given),-9,9,.,-1,3,28
CCCC(c1nnnn1CCOC)N1CCN(Cc2ccccc2)CC1 (stereo not given),0,44,2,30,7,34
Cc1ccc(NC(=O)c2sc3nc(CCl)[nH]c(=O)c3c2C)c(C)c1,2,4,2,-1,1,-3
O=C(COC(=O)CCC(=O)c1ccc(F)cc1)Nc1ccccc1,2,11,-2,28,0,14
CCOc1ccc(-c2csc(/C(C#N)=C\c3ccc(O)c([N+](=O)[O-])c3)n2)cc1,-9,-8,-3,-23,6,56*
C=C(C)C(=O)Nc1cccc(C2=NOC3(C2)C[C@@H](C(N)=O)N(C(=O)CCCCC)C3)c1 (stereo not given in full),-10,43,.,-100,9,69*
CCCCN(C(=O)c1ccc(NC(=O)C(C)C)cc1)c1ccccc1,-20,-9,-2,-17,-7,-5
Cc1ccc(S(=O)(=O)N/N=C/c2cnn(C)c2C)cc1,-14,-11,-8,70*,-6,4
Cc1nc2nc(SCC(=O)c3cccc([N+](=O)[O-])c3)[nH]c2cc1Br,-15,2,-7,-30,-2,7
C=CCn1c(SCC(=O)c2[nH]c(C)c(C(=O)OC)c2C)nc2scc(-c3ccc(OC)c(OC)c3)c2c1=O,36*,96*,-5,65*,15,53*
O=C(c1ccccc1CCc1ccccc1)N1CCOCC1,0,10,-4,57*,5,2
CC(C)c1c(Cl)c(O)c(-c2ccccc2)c(=O)n1-c1ccc(F)cc1,-6,88*,-1,57*,23,31
COc1cc(C(=O)NNC(=S)Nc2ccc(S(N)(=O)=O)cc2)cc(OC)c1OC,-4,-2,-8,-63,7,-11
COC(=O)c1ccccc1NC(=O)c1ccc(-c2ccc(Br)cc2)o1,-1,8,-1,-5,-3,19
CCNc1nc(NCc2ccccc2)nc(SCC(=O)Nc2ccccc2)n1,-12,13,-5,53*,2,10
CCn1c(C)c(C(C)=O)c(N2CCN(C(=O)c3ccco3)CC2)nc1=S,1,43,-2,-33,71*,-13
CN(C)c1ccnc2sc(C(N)=O)c(N)c12,-4,5,0,97*,5,-2
CCN1C(=O)/C(=C/c2cccs2)SC1=Nc1ccc(OC)cc1,-5,-13,-1,97*,4,7

# Assay outcomes deposited in PubChem by several laboratories.
